We go through 38 molecules from PubChem BioAssay (NCATS).

Records with an inconclusive call do not appear. Entries that show only a call come without a potency. Activity calls are given as the source filed them. Calls follow the shape of the dose curve; as a rule, active = well fitted inhibition curve with a large enough effect; inconclusive = small, poorly fitted or top-dose-only effect; inactive = flat fitted curve, though single readings scatter. Where a SMILES comes first, the peptide text is derived from it. [ ]: non-standard residue; d: D form. pGlu = O=C1CC[C@@H](C(=O)O)N1

For the test, the system named is Zika virus NS2B-NS3 protease. Description: Primary screen GU AMC qHTS for Zika virus inhibitors (AID 1347154). Also: nearly all actives have a fitted effect of over 70% in size. Particulars: Zika NS2B-NS3 unlinked protease, AMC fluorogenic substrate; series mostly up to 54.1 µM. An outline of the steps:
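Unlinked Zika NS2B hydrophilic domain–NS3 protease complex at 25 nM in 10 mM Tris-HCl pH 8.0, 0.01% Tween 20, with an AMC peptide substrate. Fluorescence change (340/450 nm) over 15 min at room temperature, normalized to controls, fitted to 4-parameter Hill.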
For the molecule `O=C(O)C1CCC1`, the Potency entry is “inactive”.

For `CC(C)(C)c1nnc(NS(=O)(=O)c2ccccc2)s1`, the Potency entry is “inactive”. With `O=C(CCC1CCN(Cc2ccccc2)CC1)c1ccc2c(c1)NCCCC2` the entry was “inactive”; with `O=C1[C@@H]2[C@H]3CC[C@H](C3)[C@@H]2C(=O)N1CCCCN1CCN(c2ncccn2)CC1`, “inactive”. As to `CNC(=O)c1cnn(-c2nc(N)c3ncn([C@@H]4O[C@H](CO)[C@@H](O)[C@H]4O)c3n2)c1`, the Potency result was “inactive”.

Regarding `OCCCc1ccccc1`, the Potency result was “inactive”. In the case of `CC(=O)N1CCN(c2ccc(O)cc2)CC1`, the Potency result is “inactive”.

For the molecule `CC(C(=O)O)c1ccc(/C=C2\CCCCC2=O)cc1` (stereo not drawn), the Potency result was “inactive”. With `CCCCN(CCCC)C(C(N)=O)c1ccc(OC)cc1` (stereo not drawn) the entry was “inactive”; with `COc1ccc(CCC(C)=O)cc1`, “inactive”. On to `CC(C)OP(=O)(CP(=O)(OC(C)C)OC(C)C)OC(C)C`, for which the Potency result was “inactive”. Take `Cc1nc2n(c(=O)c1CCN1CCC(C(=O)c3ccc(F)cc3)CC1)CCS2`: the Potency entry is “inactive”.

Turning to `O=C1CCCc2c(O)cccc21`, the Potency result was “inactive”. With `O=C1NC(c2ccccc2)(c2ccccc2)C(=O)N1COP(=O)(O)O` the entry was “inactive”. For `CN1C(CSCC(F)(F)F)Nc2cc(Cl)c(S(N)(=O)=O)cc2S1(=O)=O` (stereo not drawn) the value was “inactive”; for `O=C(OCC1(COC(=O)c2cccnc2)CCCC(COC(=O)c2cccnc2)(COC(=O)c2cccnc2)C1O)c1cccnc1`, “inactive”; for `CC(C(O)c1ccccc1)N(C)CCOC(c1ccccc1)c1ccccc1` (stereo not drawn), “inactive”. For `CN1CCC(N(Cc2cccs2)c2ccccc2)CC1`, the Potency result was “inactive”. With `CCNC(=O)[C@@H]1CCCN1C(=O)[C@H](CCCN=C(N)N)NC(=O)[C@H](CC(C)C)NC(=O)CNC(=O)[C@H](Cc1ccc(O)cc1)NC(=O)[C@H](CO)NC(=O)[C@H](Cc1c[nH]c2ccccc12)NC(=O)[C@H](Cc1cnc[nH]1)NC(=O)[C@@H]1CCC(=O)N1` ([pGlu]HWSYGLRP-NHEt), the Potency result is “inactive”. For `Cc1c(N)cccc1C(F)(F)F` the value was “inactive”. Regarding `CCCCCCCCCCCCCC[N+](C)(C)C`, the Potency entry is “inactive”.

As to `CCOc1c(N2CCOCC2)cnn(C)c1=O`, the Potency result was “inactive”.

For `OCCc1ccccc1`, the Potency result is “inactive”. For `C#CC(C)(CC)OC(=O)c1ccccc1C(=O)O` (stereo not drawn), the Potency result was “inactive”. For `CN1Cc2cc(C(=O)N3CCC(C4CCNCC4)CC3)ccc2NC(CC(=O)O)C1=O` (stereo not drawn) the value was “inactive”; for `CC(C)NC(=O)c1ccc(C=O)cc1`, “inactive”. With `CC(C)(C)NCC(O)COc1ccccc1OCC1CCCO1` (stereo not drawn) the entry was “inactive”. With `CC1(C)O[C@@H]2C[C@H]3[C@@H]4CCC5=CC(=O)C=C[C@]5(C)[C@@]4(F)[C@@H](O)C[C@]3(C)[C@]2(C(=O)CO)O1` the entry was “inactive”; with `Fc1ccc(C(c2ccc(F)cc2)N2CCNCC2)cc1`, “inactive”. For `CCOC(=O)C(=O)c1csc(NC=O)n1`, the Potency result was “inactive”. With `Cc1ccccc1C(=O)N1CC/C(=N\OS(=O)(=O)O)c2ccc(Cl)cc21`, the Potency entry is “inactive”. In the case of `COc1ccc(-n2nc(CCC(=O)N(C)O)cc2-c2ccc(Cl)cc2)cc1`, the Potency result was “inactive”. Regarding `CC(C)C(=O)OCc1cccc(OC(=O)[C@@H]2N3C(=O)[C@@H](NC(=O)Cc4ccccc4)[C@H]3SC2(C)C)c1`, the Potency result is “inactive”. For `COCCc1ccccn1` the value was “inactive”. With `Cc1onc(-c2ccccc2)c1C(=O)Cl` the entry was “inactive”; with `CCOC(=O)c1ccc(NC(=O)CN2CCCCC2)cc1`, “inactive”.

Take `Cc1oc(-c2ccccc2)nc1CCC(=O)c1ccc(CC2SC(=O)NC2=O)cc1` (stereo not drawn): the Potency entry was “inactive”. For `C#Cc1ccc(-c2ccccc2F)cc1` the value was “inactive”.
